Reference: PubChem BioAssay (NCATS)
Records with an inconclusive call do not appear. Active and inactive are the calls of the source. Calls come from the whole dose curve; as a rule, active = well fitted inhibition curve with a large enough effect; inconclusive = small, poorly fitted or top-dose-only effect; inactive = no such curve, though single readings can be large or run the other way.

What follows are molecules tested against Retinaldehyde dehydrogenase 3 (Homo sapiens) (UniProt P47895) (assay: qHTS for Inhibitors of the Aldehyde Dehydrogenase Family (ALDH1A3) Primary screen (AID 2061315;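 note: plate controls were DMSO vehicle for no effect and reference inhibitor for full effect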)). Settings: ALDH inhibition qHTS; series mostly up to 56 µM; activity change, negative = inhibition: at the top concentration.

Structure (SMILES)	activity change, negative = inhibition
CC(C)(O)c1ccn2c(-c3ccc(F)c(-c4ccc(F)cc4C#N)c3)cnc2c1F	-18.1% (inactive)
COc1ccccc1N1CCN(CC[C@@](C)(C(=O)C2CCCCC2)c2ccccc2)CC1	-16.9% (inactive)
O=C1CSc2ccccc2N1Cc1cccc(C(F)(F)F)c1	10.1% (inactive)
CCOc1ccc(CCNC(=O)c2cc3sc(Cl)cc3n2C)cc1OCC	-5.25% (inactive)
CCOC(=O)C(CCc1ccccc1)NC1CSC(c2cccs2)CN(CC(=O)O)C1=O (stereo not given)	1.48% (inactive)
c1ccc(CN(CC2=NCCN2)c2ccccc2)cc1	-0.0922% (inactive)
CC(F)(F)CN1CCOc2c(nn(-c3ccccc3Cl)c2-c2ccc(Cl)cc2)C1=O	-1.88% (inactive)
Cc1ccc(N2CCN(CCC3NC(=O)c4ccccc43)CC2)cc1C (stereo not given)	-15% (inactive)
CO[C@@H]1[C@@H](O[C@H]2O[C@@H](C)[C@H](O[C@@H]3C[C@](C)(O)[C@H](O)[C@@H](C)O3)[C@@H](N(C)C)[C@@H]2O)[C@@H](CC=O)C[C@@H](C)[C@@H](O[C@H]2CC[C@H](N(C)C)[C@H](C)O2)/C=C/C=C/C[C@@H](C)OC(=O)C[C@H]1O	4.23% (inactive)
c1ccc(-c2csc(N3CCOCC3)n2)cc1	-7.4% (inactive)
Cc1cc(CN)cc(C)c1NC(=O)c1ccc(-c2cc(Cl)ccc2Cl)o1	3.68% (inactive)
CC(=O)SCC(=O)c1ccc(NS(=O)(=O)c2ccc(OCCCN(C)C)cc2)nc1	8.44% (inactive)
O=C(/C=C/c1c(C(=O)O)[nH]c2cc(Cl)cc(Cl)c12)Nc1ccccc1	1.28% (inactive)
CC(C)c1ccc(NC(=O)Cn2cnc3c2c(=O)n(C)c(=O)n3C)cc1	9.01% (inactive)
COc1ccc(C2Sc3ccccc3N(CCN(C)C)C(=O)C2OC(C)=O)cc1 (stereo not given)	1.27% [at 28 µM] (inactive)
